# Assay outcomes: PubChem BioAssay, National Center for Advancing Translational Sciences (NCATS)
# Only a selection was taken, and hits are over-represented in it overall.
# TbPYK inhibitor – blocks Trypanosoma brucei pyruvate kinase; Q57TT1; TbPYK enzyme, Kinase-Glo Plus ATP luminescence, 45 min; Potency, µM (series often up to 76.8 µM), for the others: top-dose activity, negative = inhibition, actives largely listed as inhibitors; 410,000 tested, 0.12% active; note: potency is the fitted concentration of half-maximal effect; % is set by controls: 0 for no effect and ±100 for the full control effect; nearly all actives have a fitted effect of over 50% in size
#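 Readout: single end-point luminescence (Kinase-Glo Plus, 10 min). Reaction conditions were TbPYK/substrate plus 130 uM ADP, 45 min at RT, pH 7.2 TEA buffer. No-enzyme wells served as controls, and data were normalized before concentration-response fitting.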
# LmPK inhibitor – LmPK (Leishmania mexicana) enzyme inhibition | purified LmPK, Kinase-Glo ATP luminescence, 1 h | Potency, µM (highest dose often 57.5 µM), for the others: at the top dose activity change, negative = inhibition, hits mostly inhibitors | 290,000 tested, 0.37% active | Q27686; note: potency is the fitted concentration of half-maximal effect; % is set by controls: 0 for no effect and ±100 for the full control effect
#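 Purified LmPK (0.1 nM) converted ADP (0.1 mM) to ATP with PEP (0.5 mM) in imidazole buffer pH 7.2 with KCl and MgCl2, 1 h at room temperature. ATP was read by Kinase-Glo luminescence; data normalized to uninhibited and no-enzyme controls.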
# Cycloheximide cs – counter-screen hit for Shiga toxin inhibitors, cycloheximide; cell reporter, cycloheximide protein synthesis inhibition counterscreen; max response, %; 300,000 tested, 12% active; in the data active = max response mostly above about 13%, no sharp cut-off; inactive = mostly below about 14%; note: read at 38.3 µM for the half of the compounds with a filed dose; 0% is about no effect
# FBPA Giardia inh – blocks Giardia fructose-bisphosphate aldolase activity; A8B2U2; purified Giardia FBPA; Potency, µM (highest dose often 59.6 µM), for the others: top-dose activity, negative = inhibition, usual class: inhibitors; 290,000 tested, 0.71% active; note: potency is the fitted concentration of half-maximal effect; % is set by controls: 0 for no effect and ±100 for the full control effect; nearly all actives have a fitted effect of over 55% in size
# Target sequence (A8B2U2 whole entry, looked up): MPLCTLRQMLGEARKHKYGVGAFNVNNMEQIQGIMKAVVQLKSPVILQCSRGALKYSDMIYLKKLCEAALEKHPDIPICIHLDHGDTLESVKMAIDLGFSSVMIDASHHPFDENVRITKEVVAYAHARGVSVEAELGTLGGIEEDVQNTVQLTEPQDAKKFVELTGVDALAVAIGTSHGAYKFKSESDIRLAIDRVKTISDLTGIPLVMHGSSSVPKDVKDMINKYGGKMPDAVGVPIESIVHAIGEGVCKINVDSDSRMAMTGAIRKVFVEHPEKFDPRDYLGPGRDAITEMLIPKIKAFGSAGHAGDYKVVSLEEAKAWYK
#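 40 nM FBPA preincubated 10 min at RT with compound (up to 57.5 uM final), then substrate plus GAPDH/TPI/NAD/arsenate coupling and diaphorase/resazurin added. Fluorescence read after 20 min at RT, 525/598 nm.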
# Shiga toxin inh – blocks Shiga toxin action in Vero cells. 290,000 tested, 9.2% active. inhibition, % at 38.7 µM. Vero cells, Shiga toxin protein synthesis inhibition reporter; in the data active = inhibition mostly above about 28%, no sharp cut-off; inactive = mostly below about 43%; note: 0% is about no effect
# RE007 growth inh – less growth of the S. pombe RE007 Vpr strain; Potency, µM (highest dose often 92.2 µM), inactives show at the top dose activity change, negative = less growth, actives largely listed as inhibitors; 360,000 tested, 0.21% active; S. pombe RE007 Vpr strain, BacTiter-Glo ATP luminescence, 24 h; AID 651644; active = well fitted falling curve with a large enough effect; inconclusive = small, poorly fitted or top-dose-only effect; inactive = no such curve, though single readings can be large or run the other way; note: potency is the fitted concentration of half-maximal effect; % is set by controls: 0 for no effect and ±100 for the full control effect; nearly all actives have a fitted effect of over 50% in size
#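 Fission yeast strain RE007, carrying one chromosomally integrated HIV-1 vpr copy, was seeded at OD 0.01 in PMG+AL medium with 23 nL pinned compound. After 24 h at 30 °C and 99% humidity, viability was read by BacTiter-Glo luminescence.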
# The depositor's hits bear a star; ? = inconclusive; . = no result given; [ ] = dose if it differs, or a comment. Unless noted, calls come from the whole dose curve; as a rule, active = well fitted curve in the direction sought with a large enough effect; inconclusive = small, poorly fitted or top-dose-only effect, or another doubt; inactive = no such curve, though single readings can be large; an effect the other way counts as inactive or inconclusive.
SMILES,TbPYK inhibitor,LmPK inhibitor,Cycloheximide cs,FBPA Giardia inh,Shiga toxin inh,RE007 growth inh
O=C1S/C(=C\c2ccc(N3CCOCC3)o2)C(=O)N1Cc1c(F)cccc1Cl,25.1µM*,0.6%,-2.2,?,-9.0,-19.2%
O=C(NCC(c1ccco1)S(=O)(=O)c1ccc(Cl)cc1)c1ccc(C(F)(F)F)cc1 (configuration not stated),-0.8%,.,.,.,.,.
O=C(c1cnn(-c2ccccc2)c1)c1ccc2ccccc2c1O,2.6%,-1.0%,15.2*,2.1%,39.0,-6.7%
O=C(Nc1cccc(NC(=O)c2ccco2)c1)c1ccccc1,-1.6%,-2.3%,12.8,.,-8.8,-0.8%
NC(=O)c1c(NC(=O)c2cccs2)sc2c1CCCCCC2,-6.7%,-0.5%,30.3*,1.4%,55.3,7.0%
COc1ccc(-c2cn3cc(C)ccc3n2)cc1Br,-5.5%,-18.6%,40.2*,-20.1%,58.7*,-27.0%
CCCCOC(=O)Nc1ccc(C(=O)OCCC)cc1,-9.4%,-3.8%,29.4*,-1.6%,134.3*,?
CCOc1ccc(/C=C/C(=O)c2cccs2)cc1,.,.,.,-0.4%,.,.
COc1ccc2[nH]c(C(=O)Nc3cccc(C)n3)cc2c1,-25.1%,28.2µM*,28.6*,-0.3%,46.8*,?
O=C(Nc1nc2ccccc2[nH]1)c1cc2ccccc2o1,2.5%,-10.6%,34.6*,-14.2%,54.1*,71.3%
CCOC(=O)N1CCc2c(sc3c2C(=O)NC(c2cc(OC)c(OC)c(OC)c2)N3)C1 (configuration not stated),3.0%,.,.,.,.,.
CCOc1ccc(NC(=O)c2[nH]c(C)c(C(C)=O)c2C)cc1,0.6%,-6.4%,30.8*,-1.0%,42.6*,-2.8%
Cc1cc(=O)[nH]c(SCC(=O)c2ccc(C(C)C)cc2)n1,5.5%,2.8%,33.6*,-6.1%,31.9*,7.9%
Cn1c(=O)c2c(nc(N3CCOCC3)n2Cc2ccccc2F)n(C)c1=O,-7.1%,.,.,.,.,.
O=c1cc2nc(-c3ccccc3)nc(SCc3cccc(Br)c3)n2[nH]1,-6.0%,.,.,.,.,.
O=C(CCS(=O)(=O)c1cccc2nsnc12)Nc1ccc(F)cc1,-16.2%,.,.,.,.,.
Cc1nn(C)cc1CNC(=O)Nc1ccc(Cl)c(Cl)c1,-5.2%,5.8%,43.6*,3.6%,57.6*,-2.8%
COc1ccc(OCc2nc(C#N)c(NCc3ccccc3Cl)o2)cc1,2.3%,.,.,.,.,.
O=c1oc(Nc2ccccc2Cl)nc2ccccc12,-3.3%,-0.9%,23.0*,-7.4%,31.1,?
Clc1cccc(Nc2nc(-c3cccnc3)cs2)c1,-2.8%,-0.1%,40.3*,-12.9%,90.9*,2.9%
Cc1ccc(F)c(C2C3C=CCC(c4ccccc4)C3C(=O)N2Cc2ccccc2)c1 (configuration not stated),.,.,9.1,-2.5%,-2.7,.
CO/C(N)=C(\C#N)N=Cc1ccccc1Cl,0.2%,-6.4%,20.6*,-8.6%,49.1,6.0%
C=CCn1c(O)c(C(CC)=NCCc2ccccc2)c(=O)[nH]c1=O,.,3.2%,-2.2,3.1%,-17.9,18.7%[3.69 µM]
Clc1ccccc1OCc1nnc(-c2ccccc2)o1,-2.9%,-0.2%,46.5*,6.2%,67.2*,-13.5%
O=C(/C=C/c1cn(-c2ccccc2)nc1-c1cccnc1)c1ccco1,-0.7%,-2.7%,24.7*,0.0%,9.0,-3.2%
SMILES,TbPYK inhibitor,LmPK inhibitor,Cycloheximide cs,FBPA Giardia inh,Shiga toxin inh,RE007 growth inh
CC/C(=N\NC(=O)c1csc(C)c1C)c1cccs1,3.4%,-3.2%,37.0*,-6.6%,94.9*,-15.4%
CC(C)(C)c1ccc(/C=N/N2CCN(c3ccccn3)CC2)cc1,-4.0%,1.2%,8.7,3.9%,21.1,-10.5%
O=C(NCc1ccccn1)C(F)(F)C(F)(F)C(=O)NCc1ccccn1,-9.4%,-4.4%,-4.3,1.3%,-6.9,6.0%
O=S(=O)(c1ccccc1)c1nc(-c2ccco2)oc1NCc1ccco1,-6.4%,5.2%,2.1,-4.6%,-1.7,14.1%
COc1ccc(CNC(=O)c2ccc(NC(=O)N3CCCCc4ccccc43)cc2)cc1,-3.6%,.,.,.,.,.
CNCCCOc1cccc(OC(C)C)c1,-7.2%,-4.3%,19.0*,-13.0%,140.9*,-0.6%
